Assay in all cases: NCI-60 one-dose screen, 48 h (100 = growth as untreated, 0 = no growth, -100 = all killed)
Holding throughout (conditions): 10 µM

The test system of test [1] is T-47D breast.
The test system of test [2] is BT-549 breast.
In test [3] the test system is MDA-MB-435 melanoma.
In test [4] the test system is SW-620 colon.
The test system of test [5] is MCF7 breast.
Test [6] relates to HCC-2998 colon.
The subject of test [7] is KM12 colon.
Test [8] deals with HCT-116 colon.

Experimental findings from PubChem BioAssay (NCI) are described below.

This is part of a sample that, as a whole, favours compounds with a hit. Of some 83,000 tested, about 20% had one in any assay.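 For each line, cells grew in 96-well plates with the test compound present at a single concentration for 48 hours.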 Values without a mark were called inactive. Activity calls are given as the source filed them. The calls were made as follows: active = growth percent below 10; inactive = the rest.

As to `CCc1nn2c(-c3ccccc3)c(-c3cc(OC)c(OC)c(OC)c3)nc2s1`, the growth in test [1] is 72.5%; in test [2], 111%; in test [3], 95.5%; in test [4], 83.5%; in test [5], 60.6%; in test [6], 91.6%. In addition, in test [7], the growth is 94.7%.

Take `COc1cc(NS(C)(=O)=O)ccc1Nc1c2ccc(Cl)cc2nc2c(OC)cccc12`: the growth in test [1] was 27.7%; in test [2] it was 18.3%; in test [4], -32% (active); in test [5], 23.7%; in test [8], -63.7% (active); in test [6], -26.6% (active). The growth in test [7] was -49.4% (active).

For `O=C(N/N=C\c1cc(Cl)ccc1O)c1ccncc1`, the growth was 30.1% in test [1]; 89.4% in test [3]; 64.7% in test [4]; 14.6% in test [5]; 24.6% in test [8]; 53.6% in test [7].

Regarding `O=C(OCC1OC(n2cc(C(F)(F)F)c(=O)[nH]c2=O)CC1OC(=O)c1ccc([N+](=O)[O-])cc1)c1ccc([N+](=O)[O-])cc1` (stereo not drawn), the growth was 74.4% in test [1]; 60.1% in test [2]; 65.6% in test [4]; 33.6% in test [5]; 72.7% in test [8]; 51.5% in test [6]. Further, the growth in test [7] is 72.2%.

Take `CCOC(=O)c1cc2c(n1Cc1cc(OC)cc(OC)c1)-c1oncc1CC2`: the growth in test [1] is 54.8%; in test [2], 39.5%; in test [4], 34.9%; in test [5], 16.6%; in test [8] it was 14.2%; in test [7], 19.5%.

Turning to `Cc1cc(C(C)(C)CC(C)(C)C)ccc1OCCOCC[N+](C)(C)Cc1ccccc1`, the growth was -99% (active) in test [2]; -87% (active) in test [3]; -80.6% (active) in test [4]; -90.7% (active) in test [5]; -97.4% (active) in test [8].

As for `COc1ccc(-c2csc(NC(=O)CO[N+](=O)[O-])n2)cc1`, the growth in test [1] was 57%; in test [3], 106%; in test [4], 103%; in test [5] it was 92.6%; in test [8], 102%; in test [6], 105%. Moreover, the growth in test [7] was 95.8%.

On to `COc1ccc2oc(=O)cc(C3c4ccc([nH]4)C(c4cc(=O)oc5ccc(OC)cc45)c4ccc([nH]4)C(c4cc(=O)oc5ccc(OC)cc45)c4ccc([nH]4)C(c4cc(=O)oc5ccc(OC)cc45)c4ccc3[nH]4)c2c1` (stereo not drawn), for which the growth in test [1] is -28.7% (active); in test [2], -73.8% (active); in test [4] it was -64.1% (active); in test [5], -29.7% (active); in test [8], -70.4% (active); in test [6] it was 30.5%. Also, the growth in test [7] is 1.11% (active).

With `COc1ccc(/C(CS(=O)(=O)c2ccccc2)=N\O)cc1`, the growth in test [1] is 93.4%; in test [2], 102%; in test [4] it was 111%; in test [5], 94.6%; in test [8], 125%; in test [6], 112%. In test [7], the growth was 123%.

On to `CCCCCCCCCCCCCC[n+]1ccccc1`, for which the growth in test [1] is 12.7%; in test [2], -42.4% (active); in test [4] it was 2.31% (active); in test [5] it was 2.73% (active); in test [8], -44.3% (active); in test [6], -72.1% (active). The growth in test [7] was -86.1% (active).

For `Clc1ccc(-c2nc(-c3cccs3)cn3ccnc23)cc1`, the growth in test [1] was 16.3%; in test [3] it was 23.2%; in test [4], 57.3%; in test [5] it was 19.1%; in test [8], 68%; in test [7], 50.5%.

With `Cc1ccc(/C(CS(=O)(=O)c2ccc(C)cc2)=N\O)cc1`, the growth in test [1] is 103%; in test [3], 89%; in test [4], 106%; in test [5], 91.3%; in test [8], 103%; in test [6], 103%. Also, in test [7], the growth was 115%.

On to `C[N+]1(CC2CO2)CCCCCC1` (stereo not drawn), for which the growth in test [1] was 116%; in test [2] it was 116%; in test [4], 106%; in test [5], 107%; in test [6] it was 112%.

`CCOC(=O)[C@@H]1[C@H](c2ccccc2)[C@H]([N+](=O)[O-])[C@H](c2cn(-c3ccccc3)nc2C)N1Cc1ccccc1`: the growth is 44% in test [1]; 92.3% in test [3]; 73.1% in test [4]; 67.6% in test [5]; 37.5% in test [8]; 94% in test [6]. For the same compound, the growth in test [7] was 88%.

As to `C#CCNCCN1C(=O)c2ccc3c4c(ccc(c24)C1=O)C(=O)N(CCNCC#C)C3=O`, the growth in test [1] is 54.8%; in test [3] it was -35.8% (active); in test [4] it was 26.9%; in test [5], 14.9%; in test [8], -10.7% (active); in test [6], 13.2%. In test [7], the growth was 30.9%.

In the case of `O=c1oc2c3ccc4cnccc4c3[nH]c2c2ccccc12`, the growth was -8.53% (active) in test [1]; 32.7% in test [2]; 3.35% (active) in test [4]; -12.3% (active) in test [5]; -14.5% (active) in test [8]; 28.2% in test [7].

On to `Cc1[nH]nc2c(=S)[nH]c(=O)[nH]c12`, for which the growth is 104% in test [1]; 98.1% in test [2]; 103% in test [4]; 94% in test [5]; 105% in test [8]; 107% in test [7].

Turning to `Fc1ccc(-c2cc(C(Cl)Cl)no2)cc1`, the growth in test [1] was 110%; in test [3], 97.3%; in test [4], 92.1%; in test [5], 88.7%; in test [8], 90.3%; in test [6], 107%. In addition, the growth in test [7] is 94.4%.

Turning to `CC(=O)Nc1nc(C)c(C(=O)NNC=O)s1`, the growth is 127% in test [1]; 107% in test [3]; 101% in test [4]; 92.4% in test [5]; 79.4% in test [6]; 105% in test [7].
